Results from PubChem BioAssay AID1159580 (chemical genetic matrix, 2015).
Among all 5,500 compounds or so, about 2,000 (36%) were called active. About 18% were inconclusive and are not listed. Rule as the data show it: active = normalized growth mostly below about 0.91 (no sharp cut-off); inconclusive = no clear call, values can overlap the other calls; inactive = mostly above about 0.92. The list shows a part of the results.

Assay: chemical genetic growth profiling, strain panel (AID 1159580);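 also: tested at 20 µM; growth read once vehicle control cultures reached saturation at 30 °C; 1 = growth at the plate median or of vehicle wells; lower values mean less growth of the strain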
Settings: S. cerevisiae deletion strains, growth OD

Measured: normalized growth

O=[N+]([O-])O[C@@H]1CO[C@H]2[C@@H]1OC[C@@H]2O
inactive: locus YHR030C, strain SLT2, hits give low values 0.983 | locus YHR079C, strain IRE1, hits give low values 0.991 | locus YJL095W, strain BCK1, hits give low values 1 | locus YJR066W, strain TOR1, hits give low values 0.955 | locus YLR113W, strain HOG1, hits give low values 0.999 | locus YNL183C, strain NPR1, hits give low values 0.932 | locus YOR231W, strain MKK1, hits give low values 0.981 | locus YPL256C, strain CLN2, hits give low values 0.966
